Out of some 310,000 compounds screened, about 14,000 (4.5%) showed an effect of 50% or more. Effects have a minus sign here. Shown is part of a subset that was picked to be rich in strong results.
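Further: peak tail current of the secondary pulse compared with the same well before compound.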

The target in this assay is human ether-à-go-go-related gene (hERG) potassium channel (human, UniProt Q12809). In words: primary screen, population patch clamp on CHO cells stably expressing hERG; higher = less effect of the substance.
human ether-à-go-go-related gene (hERG) potassium channel, sequence (Q12809 whole entry, looked up): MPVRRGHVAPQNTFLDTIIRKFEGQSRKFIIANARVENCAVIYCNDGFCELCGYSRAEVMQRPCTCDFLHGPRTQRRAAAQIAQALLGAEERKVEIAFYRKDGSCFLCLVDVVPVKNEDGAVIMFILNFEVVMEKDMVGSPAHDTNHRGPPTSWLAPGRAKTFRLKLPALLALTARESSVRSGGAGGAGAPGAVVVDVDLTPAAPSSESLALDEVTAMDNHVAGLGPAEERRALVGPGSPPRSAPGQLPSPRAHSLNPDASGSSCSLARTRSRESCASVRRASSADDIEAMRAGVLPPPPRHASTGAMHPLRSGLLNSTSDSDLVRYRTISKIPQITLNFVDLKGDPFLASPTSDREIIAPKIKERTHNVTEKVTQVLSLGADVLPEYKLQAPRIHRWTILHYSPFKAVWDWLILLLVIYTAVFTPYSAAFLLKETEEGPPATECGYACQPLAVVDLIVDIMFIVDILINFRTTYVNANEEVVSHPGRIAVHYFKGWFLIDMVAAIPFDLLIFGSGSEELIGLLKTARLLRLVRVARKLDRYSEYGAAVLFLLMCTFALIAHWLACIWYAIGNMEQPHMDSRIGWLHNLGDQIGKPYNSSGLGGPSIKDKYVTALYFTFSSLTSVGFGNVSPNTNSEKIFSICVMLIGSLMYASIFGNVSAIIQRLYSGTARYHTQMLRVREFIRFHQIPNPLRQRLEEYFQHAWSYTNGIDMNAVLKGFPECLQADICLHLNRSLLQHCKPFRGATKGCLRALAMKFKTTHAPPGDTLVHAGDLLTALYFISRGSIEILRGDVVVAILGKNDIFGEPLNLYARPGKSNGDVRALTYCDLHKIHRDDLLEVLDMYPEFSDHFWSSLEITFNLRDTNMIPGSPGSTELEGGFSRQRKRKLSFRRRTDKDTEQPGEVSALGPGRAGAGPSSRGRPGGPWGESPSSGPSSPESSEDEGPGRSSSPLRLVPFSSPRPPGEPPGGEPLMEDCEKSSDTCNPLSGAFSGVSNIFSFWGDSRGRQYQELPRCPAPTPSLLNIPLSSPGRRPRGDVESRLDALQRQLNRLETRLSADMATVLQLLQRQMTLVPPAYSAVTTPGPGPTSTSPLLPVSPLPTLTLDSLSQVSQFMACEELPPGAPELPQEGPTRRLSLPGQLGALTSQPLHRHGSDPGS
`C=CCN1C(=O)c2ccc(C(=O)N(C)CC(=O)Nc3ccccc3Br)cc2C1=O`: the “hERG current change (%, negative = inhibition) at 10uM” value is recorded as 4.17%.
Then `O=C(N/N=C\c1cn(-c2ccccc2)nc1-c1ccccc1)c1ccc2c(c1)OCO2`, with 11.3%; and `Cc1cc(NC(=O)c2ccc(N3C(=O)C4C5C=CC(C5)C4C3=O)cc2)no1` (centres unmarked), with 8.53%.
As for `COC(=O)[C@@]1(Cc2ccc(OC)cc2)[C@H]2c3cc(C(=O)N4CCCC4)n(Cc4c(CO)[nH]cc(C)c4=O)c3C[C@H]2CN1C(=O)c1ccccc1`, the “hERG current change (%, negative = inhibition) at 10uM” value was found to be 3.94%.
For `Cc1cc(C)cc(OCC(=O)OCC(=O)c2c(N)n(C)c(=O)n(C)c2=O)c1`, the “hERG current change (%, negative = inhibition) at 10uM” value is given as -5.06%.
Then `Cn1c(CC(=O)Nc2ccccc2F)nnc1SCC(=O)NC1CCCC1`, with 11%; and `COc1ccc(OC)c(NC(=S)NCc2cccs2)c1`, with -18.3%.
Then `CC(=O)N1CN(C2CC(C)(C)NC(C)(C)C2)Cc2c1sc1c2CCCC1`, with 6.77%.
For `O=C(COC(=O)CNC(=O)c1sc2ccccc2c1Cl)Nc1cc(Cl)cc(Cl)c1` the value was -54.7%; for `CCCCCn1nc(C(=O)N2CCc3ccccc32)c2ccccc2c1=O`, -3.43%.
Turning to `Cc1nc(CN(C)C(=O)c2ccccc2OC2CCN(S(C)(=O)=O)CC2)cs1`, the “hERG current change (%, negative = inhibition) at 10uM” value turned out to be 3.35%.
For `OCCOc1cccc(CN2CCC(CO)(CCOc3ccccc3)CC2)c1` the value was -51.3%.
Then `C=CCn1c(O)c(C(CC)=Nc2ccc3c(c2)CCC3)c(=O)[nH]c1=O`, with 1.65%.
Then `O=S(=O)(NCc1ccc(Cl)cc1)NCc1ccc(Cl)cc1`, with 12.7%; and `CCN1CCCC(OC(=O)c2cc(-c3ccccc3Cl)nc3ccccc23)C1.Cl` (centres unmarked), with -65.3%; and `O=C(NCc1cccnc1)C(=O)Nc1nc2ccccc2s1`, with 3.9%.
As to `O=C(c1ccco1)N1CCN(c2ccc(N3CCCCC3)nn2)CC1`, the “hERG current change (%, negative = inhibition) at 10uM” value stood at -44.8%.
For `COc1ccc(-c2nc(CC(=O)O)cs2)cc1` the value was 6.7%; for `Cc1ccc(-c2csc(N(CCCN(C)C)C(=O)c3ccco3)n2)cc1.Cl`, -74.8%.
For `COc1ccc(CCNC(=O)C2CCCCC2C(=O)O)cc1OC` (centres unmarked) the value was -2.9%; for `NNC(=O)COc1ncn(-c2ccccc2)n1`, 18%; for `Cc1nc2sc(C(c3cccc(F)c3)N3CCCCC3)c(O)n2n1` (centres unmarked), 4.79%.
Take `CC1=CC(C)(C)Nc2ccc(OC(=O)CCN3C(=O)c4ccccc4C3=O)cc21`: the “hERG current change (%, negative = inhibition) at 10uM” value is recorded as 0.14%.
For `O=C(N/C=N/O)C(c1ccccc1)c1ncc(C(F)(F)F)cc1Cl` (centres unmarked) the value was 3.35%.
Then `CSc1nnc(Cn2c(=O)sc3ccccc32)n1-c1cccc(Cl)c1`, with -37.9%; and `CNCC(O)CN1CCN(c2ccccc2OC)CC1.Cl` (centres unmarked), with 12.7%; and `O=C(NCC1CCCO1)c1ccc(Cl)c(S(=O)(=O)Nc2ccccc2)c1` (centres unmarked), with 2.86%.
With `COc1cc(C(=O)Nc2ccc(C(=O)c3cccs3)cc2)cc(OC)c1OC`, the “hERG current change (%, negative = inhibition) at 10uM” value is -10.1%.
Then `Cc1ccc(S(=O)(=O)Nn2c(C)ccc2C)cc1`, with 15.3%.
For `CSc1cccc(NC(=S)N2CCC(N(C)C(C)C)CC2)c1` the value was -16.2%; for `Cc1cc(-c2nnc3n2N=C(c2ccc(-c4ccccc4)cc2)CS3)n[nH]1`, -15.7%.
Then `Cc1ccc(NC(=O)CSc2nnc(-c3ccoc3C)n2CCCN(C)C)cc1Cl`, with -69.3%; and `COc1ccc(Cl)cc1NC(=O)COc1ccc(S(=O)(=O)N2CCOCC2)cc1C`, with 10.8%.
As to `COc1ccc(-c2noc(CCC(=O)NCCCN3CCC(C)CC3)n2)cc1`, the “hERG current change (%, negative = inhibition) at 10uM” value amounted to -5.81%.
Then `Cc1ccc2c(c1)C(c1ccccc1)N(C(=O)c1ccccc1[N+](=O)[O-])CC(=O)N2` (centres unmarked), with -40.5%; and `NC(=S)Nc1cc(Cl)cc(Cl)c1`, with 17.1%; and `CC(CCc1ccc(O)cc1)N1CCC(Oc2ccc(C(=O)N3CCCC3)cc2)CC1` (centres unmarked), with -55.7%.
For `Cc1ccc2c(c1)C(c1ccc(F)cc1)N(C(=O)c1cc3ccccc3oc1=O)CC(=O)N2` (centres unmarked) the value was -55%; for `N=c1c(C(=O)NCCN2CCOCC2)cc2c(=O)n3ccccc3nc2n1Cc1ccc(F)cc1`, -76.5%; for `CC(C)=CCN1CCN(Cc2ccc(C#CC(C)(C)O)s2)CC1CCO` (centres unmarked), -1.88%.
Then `COc1ccc(-n2c(C)c(C)c3c(NCCCO)ncnc32)cc1`, with -14.3%.
With `CC(=O)c1ccc(C(=O)Nc2nnc(-c3ccc(Cl)cc3)o2)cc1`, the “hERG current change (%, negative = inhibition) at 10uM” value is recorded as 4.1%.
On to `CC(=O)c1cccc(S(=O)(=O)N(C)C2CCN(C)CC2)c1.Cl`, for which the “hERG current change (%, negative = inhibition) at 10uM” value stood at -2.43%.
For `O=c1c2ccccc2nc2n1CCO2` the value was 10.2%.
For `CCc1ccccc1N1CN(Cc2cccnc2)CNC1=S` the value was 3.35%; for `Cc1ccccc1OCCN1CCCC1`, 7.01%; for `Cn1c(CCNC(=O)c2cccs2)nnc1SCC(=O)Nc1nc(-c2ccccc2)cs1`, -7.06%.
For `O=[N+]([O-])c1ccc(-n2nncc2-c2ccccc2)cc1` the value was -29.4%; for `CCN(C(=O)COC(=O)c1cc(-c2ccc(C)o2)nc2ccccc12)C1CCS(=O)(=O)C1` (centres unmarked), -66.7%.
For `C=CCn1c(SCC(=O)Nc2cccc(S(=O)(=O)N(C)c3ccccc3)c2)nnc1C1CC1`, the “hERG current change (%, negative = inhibition) at 10uM” value was -69.8%.
On to `CCC(C)(C)n1c(=O)[nH]c2c(c1=O)CCC2`, for which the “hERG current change (%, negative = inhibition) at 10uM” value is given as 6.59%.
For `COc1ccccc1-c1oc2ccccc2c1C#CCCCCO` the value was 22.6%.
For the compound `O=C(NCC1CCN(Cc2ccccc2Cl)CC1)Nc1cccc(Cl)c1`, the “hERG current change (%, negative = inhibition) at 10uM” value is -72%.
As for `O=C1C2CCCCN2C(=O)N1CCCCN1CCN(c2cccc(Cl)c2)CC1` (centres unmarked), the “hERG current change (%, negative = inhibition) at 10uM” value is given as -60.6%.
Take `CCOc1ccc2[nH]c(=O)c(CN(Cc3ccccc3)C(=O)N3CCCC3)cc2c1`: the “hERG current change (%, negative = inhibition) at 10uM” value is reported as 9.28%.
Then `CC(=O)c1cccc(NC(=O)c2ccc3ccccc3c2)c1`, with 6.07%; and `CCN(CC)CCCn1c2c(c(SCC(=O)Nc3ccc(C)c(F)c3)nc1=O)CCC2`, with -64.5%.
For the compound `Cc1ccc(S(=O)(=O)Nc2ccc(-c3nc4ccc(C)cc4s3)cc2)cc1`, the “hERG current change (%, negative = inhibition) at 10uM” value turned out to be 2.32%.
For `O=C(O)C(=O)O.O=C(c1cccc(Cl)c1)N1CCN(Cc2c[nH]c3ccccc23)CC1` the value was -20.4%.
For `Cl.O=C(c1ccco1)N(CCCN1CCOCC1)c1nc(-c2ccc(Cl)cc2)cs1` the value was -13.4%.
As for `CC(Cc1n[nH]c(=S)o1)c1ccccc1` (centres unmarked), the “hERG current change (%, negative = inhibition) at 10uM” value amounted to 20.7%.
As to `Cc1ccc(S(=O)(=O)N2CCN(C(=O)CCC(=O)NCc3ccc(F)cc3)CC2)cc1`, the “hERG current change (%, negative = inhibition) at 10uM” value is -24%.
For `CC(C)N1CCN(Cc2cccc([N+](=O)[O-])c2)CC1` the value was -2.13%; for `CCN(CC)C(=O)c1ccc(NC(=O)Cn2nc(C)c3ccccc3c2=O)cc1`, -10.3%; for `O=C(Nc1c2c(nn1-c1ccccc1)CS(=O)(=O)C2)c1ccco1`, -9.21%.
Turning to `O=C(CN1CCCCCC1)NN(Cc1ccccc1)c1ccccc1.O=C(O)C(=O)O`, the “hERG current change (%, negative = inhibition) at 10uM” value is -72.3%.
For the compound `CCC(C)[C@H](NC(=O)N1CCC(Cc2ccccc2)CC1)C(=O)O` (some centres unmarked), the “hERG current change (%, negative = inhibition) at 10uM” value is reported as 15.2%.
Then `O=c1[nH]c2ccc(NS(=O)(=O)c3ccc(Cl)cc3)cc2[nH]1`, with 15.8%; and `COc1ccc2cc(C(C)=O)c(=O)oc2c1`, with -11.4%; and `O=C(CCc1nc(-c2ccccc2)no1)NC1CCCCCC1`, with 1.28%.
For `CCN1CCN(c2c(Cl)cccc2NC(=O)c2ccc(Br)o2)CC1` the value was -73.6%; for `COc1ccc(O[C@H]2C=C[C@@H](c3ccccc3)O[C@@H]2CO/N=C(\C)CCN2CCc3nc(-c4ccccc4)c(-c4ccccc4)cc3C2)cc1`, 6.94%.
Then `OC(COc1ccc(F)cc1)CN1CCN(CC(O)COc2ccc(F)cc2)CC1` (centres unmarked), with -71.5%; and `CN(C)CCCN(C(=O)c1ccc(S(=O)(=O)N(C)Cc2ccccc2)cc1)c1nc2c(F)cccc2s1.Cl`, with -38.2%; and `Cc1ccc(NC(=O)CN2CCC(C(=O)c3ccc4c(c3)OCCO4)CC2)cc1`, with -44.7%.
As to `CC(Nc1nc(N2CCN(CCO)CC2)nc2ccccc12)c1ccccc1` (centres unmarked), the “hERG current change (%, negative = inhibition) at 10uM” value is given as -60.9%.
Turning to `Nc1c([N+](=O)[O-])c(=O)oc2ccccc12`, the “hERG current change (%, negative = inhibition) at 10uM” value is 19.1%.
Then `Cc1cc(C)nc(NC(=O)CSc2ccccn2)n1`, with 1.08%.
For `CN1C(C(=O)NCC2CC2)CC2Cn3c(nc4cc5ccccc5cc43)C21` (centres unmarked) the value was -21.2%.
In the case of `COc1ccc(CN(C)C(=O)C2CCN(C(=O)Nc3ccccc3)CC2)cc1OC`, the “hERG current change (%, negative = inhibition) at 10uM” value is reported as -1.53%.
Then `COc1ccc(C(c2nnnn2C2CCCC2)N2CCN(C3CCCC3)CC2)cc1OC.Cl` (centres unmarked), with -22.7%.
For `Cc1c(C(=O)Nc2ccc(Cl)cc2)c2ccccn2c1CCc1ccncc1` the value was -5.68%.
Then `NS(=O)(=O)c1ccc(CCNC(=O)CSc2nc3ccccc3c(=O)n2CCN2CCOCC2)cc1`, with 41.4%; and `COC(CN(C)C(=O)c1cn(C)c2ccc(S(=O)(=O)N(C)C3CCCCC3)cc2c1=O)OC`, with 10.3%; and `CC1(c2ccc(OC(F)F)cc2)NC(=O)N(CC(=O)N2c3ccccc3NC(=O)C2(C)C)C1=O` (centres unmarked), with -6.78%.
`Cn1ncc(Cl)c(Oc2ccc(Cl)cc2)c1=O`: the “hERG current change (%, negative = inhibition) at 10uM” value is -17%.
For `Cc1cccc(C)c1OCC(=O)Nc1cccc(S(=O)(=O)N2CCCC2)c1` the value was 3.77%.
For `O=C(O)c1ccccc1OCCOc1ccccc1`, the “hERG current change (%, negative = inhibition) at 10uM” value is given as 3.63%.
Take `O=C(COc1ccccc1)Nc1nc(-c2cccs2)cs1`: the “hERG current change (%, negative = inhibition) at 10uM” value is 5.72%.

The record behind these values is article PMC4336329 (PLoS ONE, 2015).
